Results published in PubChem BioAssay (EPA / NIEHS).
Active and inactive are the calls of the source. The calls were made as follows: active = hit-call score of the fitted dose curve at least 0.9, where 1 is the maximum; inactive = score below 0.9.

Assays:
Details in all cases: mRNA level, 48 h; actives raise or lower the signal
[1] = read-out: Peroxisomal acyl-coenzyme A oxidase 1 (ACOX1) gene, ACOX1 (gene 51); experiment: LTEA_HepaRG_ACOX1: Life Technologies and Expression Analysis (LTEA) Assay for Peroxisomal acyl-coenzyme A oxidase 1 (ACOX1) gene using HepaRG (AID 2283467)
How it was run: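 Differentiated human HepaRG cells were exposed in duplicate for 48 h in serum-free induction medium to eight half-log concentrations up to 100 uM in 0.5% DMSO. ACOX1 mRNA was then quantified by TaqMan qRT-PCR, normalized to ACTB, GAPDH and POLR2A.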

[2] = read-out: Bcl-2 (BAD) gene, BAD (gene 572); experiment: LTEA_HepaRG_BAD: Life Technologies and Expression Analysis (LTEA) Assay for Bcl-2 (BAD) gene using HepaRG (AID 2283469)
How it was run: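 Differentiated human HepaRG cells in serum-free induction medium were exposed in duplicate for 48 h to eight concentrations (top 100 uM, half-log steps, 0.5% DMSO). BAD mRNA was quantified by qRT-PCR normalised to ACTB, GAPDH and POLR2A, with bidirectional fitting versus DMSO.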

[3] = read-out: Bcl-2 (BAX) gene, BAX (gene 581); experiment: LTEA_HepaRG_BAX: Life Technologies and Expression Analysis (LTEA) Assay for Bcl-2 (BAX) gene using HepaRG (AID 2283470)
How it was run: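 Differentiated human HepaRG cells, plated 48 h then switched to serum-free induction medium, were exposed 48 h to 8 half-log concentrations up to 100 uM in 0.5% DMSO; BAX mRNA measured by qRT-PCR, normalized to ACTB, GAPDH, POLR2A.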

[4] = read-out: adenosine kinase (ADK) gene, ADK (gene 132); experiment: LTEA_HepaRG_ADK: Life Technologies and Expression Analysis (LTEA) Assay for adenosine kinase (ADK) gene using HepaRG (AID 2283471)
How it was run: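 ADK expression quantified by qRT-PCR, normalised to three housekeeping genes, after 48 h exposure of HepaRG cells to eight concentrations (top 100 uM, half-log steps, duplicate, 0.5% DMSO). Up- or down-regulation fitted relative to vehicle.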

[5] = read-out: Alpha-fetoprotein (AFP) gene, AFP (gene 174); experiment: LTEA_HepaRG_AFP: Life Technologies and Expression Analysis (LTEA) Assay for Alpha-fetoprotein (AFP) gene using HepaRG (AID 2283472)
How it was run: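 Human HepaRG cells plated 48 h, then switched to serum-free induction medium and exposed in duplicate for 48 h to 8-point half-log series from 100 uM in 0.5% DMSO. AFP mRNA by qRT-PCR, normalized to ACTB, GAPDH, POLR2A; bidirectional fit versus DMSO.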

BCL2L11 (gene 10018) = experiment: LTEA_HepaRG_BCL2L11: Life Technologies and Expression Analysis (LTEA) Assay for Bcl-2 (BCL2L11) gene using HepaRG (AID 2283473)
How it was run: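 Differentiated human HepaRG cells in serum-free induction medium were exposed in duplicate for 48 h to eight concentrations (top 100 uM, half-log steps, 0.5% DMSO). BCL2L11 mRNA was quantified by TaqMan qRT-PCR, normalized to ACTB/GAPDH/POLR2A, bidirectional fit versus DMSO.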

[6] = read-out: Apolipoprotein A-V (APOA5) gene, APOA5 (gene 116519); experiment: LTEA_HepaRG_APOA5: Life Technologies and Expression Analysis (LTEA) Assay for Apolipoprotein A-V (APOA5) gene using HepaRG (AID 2283474)
How it was run: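 Differentiated human HepaRG cells were exposed in duplicate for 48 h to eight half-log concentrations from 100 uM in 0.5% DMSO. APOA5 mRNA was quantified by TaqMan qRT-PCR, normalized to ACTB, GAPDH and POLR2A, and fitted bidirectionally against DMSO.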

[7] = read-out: Apoptosis regulator Bcl-2 (Homo sapiens) (UniProt P10415); experiment: LTEA_HepaRG_BCL2: Life Technologies and Expression Analysis (LTEA) Assay for Bcl-2 gene using HepaRG (AID 2283475)
How it was run: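 Differentiated HepaRG cells in serum-free induction medium were exposed for 48 h to eight half-log concentrations up to 100 uM in 0.5% DMSO, in duplicate. BCL2 mRNA was quantified by TaqMan qRT-PCR normalised to ACTB, GAPDH and POLR2A, with bidirectional fitting versus DMSO.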

[8] = read-out: Bcl-2 (BID) gene, BID (gene 637); experiment: LTEA_HepaRG_BID: Life Technologies and Expression Analysis (LTEA) Assay for Bcl-2 (BID) gene using HepaRG (AID 2283476)
How it was run: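 Differentiated HepaRG cells in serum-free induction medium were exposed in duplicate for 48 h to eight half-log concentrations up to 100 uM in 0.5% DMSO. BID mRNA was quantified by qRT-PCR, normalized to ACTB, GAPDH and POLR2A.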

Caspase-3 (Homo sapiens) = Caspase-3 (Homo sapiens) (UniProt P42574); experiment: LTEA_HepaRG_CASP3: Life Technologies and Expression Analysis (LTEA) Assay for cysteine-aspartic acid protease (CASP3) using HepaRG (AID 2283477)
Chain of Caspase-3 (Homo sapiens) (P42574 whole entry, looked up): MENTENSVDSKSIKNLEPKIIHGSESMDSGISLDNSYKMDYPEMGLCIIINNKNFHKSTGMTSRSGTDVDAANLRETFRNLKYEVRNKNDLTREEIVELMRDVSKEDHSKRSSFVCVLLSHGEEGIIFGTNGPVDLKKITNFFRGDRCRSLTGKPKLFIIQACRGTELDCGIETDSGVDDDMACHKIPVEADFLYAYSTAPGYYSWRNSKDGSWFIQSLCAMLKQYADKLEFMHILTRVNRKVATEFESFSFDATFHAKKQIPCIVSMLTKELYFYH
How it was run: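 Differentiated human HepaRG cells in serum-free induction medium were exposed 48 h to 8-point half-log concentrations from 100 uM (0.5% DMSO vehicle). CASP3 mRNA was measured by qRT-PCR, normalised to ACTB, GAPDH and POLR2A, with bidirectional fitting against DMSO.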

[9] = read-out: Cytochrome P450 (CYP24A1), CYP24A1 (gene 1591); experiment: LTEA_HepaRG_CYP24A1: Life Technologies and Expression Analysis (LTEA) Assay for Cytochrome P450 (CYP24A1) using HepaRG (AID 2283478)
How it was run: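 Differentiated HepaRG cells, pre-cultured 48 h, were exposed in duplicate for 48 h in serum-free induction medium to 8 half-log concentrations (top 100 uM, 0.5% DMSO). CYP24A1 mRNA was quantified by TaqMan qRT-PCR, normalized to ACTB/GAPDH/POLR2A, fitted bidirectionally versus DMSO.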

[10] = read-out: Cytochrome P450 (CYP1A2), CYP1A2 (gene 1544); experiment: LTEA_HepaRG_CYP1A2: Life Technologies and Expression Analysis (LTEA) Assay for Cytochrome P450 (CYP1A2) using HepaRG (AID 2283479)
How it was run: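 Differentiated human HepaRG cells in serum-free induction medium were exposed in duplicate for 48 h to 8-point half-log concentrations up to 100 uM in 0.5% DMSO. CYP1A2 mRNA measured by qRT-PCR, normalized to ACTB, GAPDH, POLR2A; bidirectional fit vs DMSO.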

[11] = read-out: cysteine-aspartic acid protease (CASP8), CASP8 (gene 841); experiment: LTEA_HepaRG_CASP8: Life Technologies and Expression Analysis (LTEA) Assay for cysteine-aspartic acid protease (CASP8) using HepaRG (AID 2283480)
How it was run: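 Differentiated human HepaRG cells, plated 48 h then switched to serum-free induction medium, were exposed in duplicate for 48 h to 8 half-log concentrations up to 100 uM in 0.5% DMSO. CASP8 mRNA was quantified by qRT-PCR, normalized to ACTB/GAPDH/POLR2A.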

[12] = read-out: Cytochrome P450 (CYP2B6), CYP2B6 (gene 1555); experiment: LTEA_HepaRG_CYP2B6: Life Technologies and Expression Analysis (LTEA) Assay for Cytochrome P450 (CYP2B6) using HepaRG (AID 2283481)
How it was run: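 Differentiated HepaRG cells, serum-free induction medium, exposed 48 h in duplicate to 8-point half-log concentrations from 100 uM in 0.5% DMSO. CYP2B6 mRNA by qRT-PCR, normalized to ACTB, GAPDH, POLR2A; bidirectional fit versus DMSO.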

[13] = read-out: Cytochrome P450 2C19 (Homo sapiens) (UniProt P33261); experiment: LTEA_HepaRG_CYP2C19: Life Technologies and Expression Analysis (LTEA) Assay for CYP2C19 using HepaRG (AID 2283482)
How it was run: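 Differentiated human HepaRG cells were exposed for 48 h in serum-free induction medium to 8 concentrations (top 100 uM, half-log steps, 0.5% DMSO). CYP2C19 mRNA was measured by qRT-PCR, normalized to ACTB/GAPDH/POLR2A, and fitted bidirectionally against DMSO.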

CYP2C8 (gene 1558) = experiment: LTEA_HepaRG_CYP2C8: Life Technologies and Expression Analysis (LTEA) Assay for CYP2C8 using HepaRG (AID 2283483)
How it was run: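 Differentiated human HepaRG cells were exposed for 48 h in serum-free induction medium to eight half-log concentrations up to 100 uM in 0.5% DMSO, in duplicate. CYP2C8 mRNA was measured by TaqMan qRT-PCR, normalized to ACTB, GAPDH and POLR2A, and fitted bidirectionally against DMSO.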

CYP2C9 (gene 1559) = experiment: LTEA_HepaRG_CYP2C9: Life Technologies and Expression Analysis (LTEA) Assay for CYP2C9 using HepaRG (AID 2283484)
How it was run: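 Differentiated human HepaRG cells were exposed 48 h in serum-free induction medium to eight half-log concentrations up to 100 uM in 0.5% DMSO. CYP2C9 mRNA was measured by qRT-PCR, normalized to ACTB, GAPDH and POLR2A, and fitted bidirectionally against DMSO.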

CYP2E1 (gene 1571) = experiment: LTEA_HepaRG_CYP2E1: Life Technologies and Expression Analysis (LTEA) Assay for CYP2E1 using HepaRG (AID 2283485)
How it was run: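 HepaRG cells in serum-free induction medium exposed 48 h to test chemicals, 8 half-log concentrations up to 100 uM in 0.5% DMSO, duplicate. CYP2E1 mRNA by qRT-PCR, normalized to ACTB, GAPDH, POLR2A; bidirectional fit versus DMSO.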

[14] = read-out: Alkaline Phosphatase, Placental (ALPP) gene, ALPP (gene 250); experiment: LTEA_HepaRG_ALPP: Life Technologies and Expression Analysis (LTEA) Assay for Alkaline Phosphatase, Placental (ALPP) gene using HepaRG (AID 2283468)
How it was run: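 Differentiated human HepaRG cells were plated and cultured 48 h, then exposed in duplicate for 48 h in serum-free induction medium to eight half-log concentrations from 100 uM in 0.5% DMSO. ALPP mRNA was measured by TaqMan qRT-PCR, normalized to ACTB, GAPDH, POLR2A.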

Measured: AC50

Chain of Apoptosis regulator Bcl-2 (Homo sapiens) (P10415 whole entry, looked up): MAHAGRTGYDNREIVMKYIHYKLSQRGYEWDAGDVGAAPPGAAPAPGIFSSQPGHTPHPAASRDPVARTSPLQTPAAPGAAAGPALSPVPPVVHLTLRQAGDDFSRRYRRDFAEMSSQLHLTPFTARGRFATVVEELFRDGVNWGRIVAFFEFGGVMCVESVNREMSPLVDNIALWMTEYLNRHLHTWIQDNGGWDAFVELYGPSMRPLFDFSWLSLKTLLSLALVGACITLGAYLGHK
Chain of Cytochrome P450 2C19 (Homo sapiens) (P33261 whole entry, looked up): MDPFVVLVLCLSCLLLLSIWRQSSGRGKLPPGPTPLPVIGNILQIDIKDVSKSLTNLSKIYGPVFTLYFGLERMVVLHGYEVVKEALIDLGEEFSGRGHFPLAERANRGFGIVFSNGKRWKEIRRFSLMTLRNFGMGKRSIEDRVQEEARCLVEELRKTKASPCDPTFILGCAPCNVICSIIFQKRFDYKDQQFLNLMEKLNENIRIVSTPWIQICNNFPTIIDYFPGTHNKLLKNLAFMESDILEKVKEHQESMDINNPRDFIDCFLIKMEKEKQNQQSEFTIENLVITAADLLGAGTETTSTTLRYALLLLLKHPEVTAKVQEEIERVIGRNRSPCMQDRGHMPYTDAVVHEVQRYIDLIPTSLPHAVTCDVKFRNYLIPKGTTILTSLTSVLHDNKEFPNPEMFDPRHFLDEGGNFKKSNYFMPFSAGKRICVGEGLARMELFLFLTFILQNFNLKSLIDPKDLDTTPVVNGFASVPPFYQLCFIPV

CC(C)(O)c1ccc(CNC(=O)c2cccnc2Oc2ccc3nonc3c2)cc1
active: [10] 50 µM | [12] 0.987 µM | [13] 12.1 µM | CYP2C8 (gene 1558) 13 µM | CYP2E1 (gene 1571) 34.2 µM
not listed: [14]
inactive: all other assays above

CC(C)(C)c1csc(-c2cc3cc(OCc4ccccc4CC(=O)O)ccc3o2)n1
active: [1] 72.1 µM | [14] 24.4 µM | [4] 73.1 µM | [5] 23.9 µM | BCL2L11 (gene 10018) 18.8 µM | [6] 20 µM | [8] 75.7 µM | Caspase-3 (Homo sapiens) 77.7 µM | [12] 23.3 µM | [13] 33.5 µM | CYP2C8 (gene 1558) 25.5 µM | CYP2C9 (gene 1559) 12.5 µM | CYP2E1 (gene 1571) 16.8 µM
inactive: [2] | [3] | [7] | [9] | [10] | [11]

O=C(OCCCCCCOC(=O)c1ccccc1)c1ccccc1
active: [10] 12.5 µM
not listed: [14]
inactive: all other assays above

CN1C(=O)N(c2ccccc2Br)Cc2cnc(Nc3ccc4c(c3)OCC(CO)O4)nc21 (stereo unspecified)
inactive: [2] | BCL2L11 (gene 10018) | CYP2C8 (gene 1558)
active: [1] 77.9 µM | [14] 2.93 µM | [3] 12.9 µM | [4] 88.9 µM | [5] 23.1 µM | [6] 90.3 µM | [7] 89.1 µM | [8] 70.7 µM | Caspase-3 (Homo sapiens) 66.4 µM | [10] 90.9 µM | [11] 85.8 µM | [12] 74.3 µM | [13] 35.4 µM | CYP2C9 (gene 1559) 32.7 µM | CYP2E1 (gene 1571) 35 µM

CCCOC(=O)c1cc(O)c(O)c(O)c1
active: [5] 15.2 µM | [12] 0.674 µM | [13] 0.793 µM | CYP2E1 (gene 1571) 21.6 µM
not listed: [2] | [3] | [14]
inactive: all other assays above

COCC(C)OCC(C)OCC(C)O (stereo unspecified)
active: [12] 25.8 µM | CYP2E1 (gene 1571) 50 µM
inactive: all other assays above

CO[C@H]1/C=C/O[C@@]2(C)Oc3c(C)c(O)c4c(O)c(c(/C=N/N5CCN(C)CC5)c(O)c4c3C2=O)NC(=O)/C(C)=C\C=C\[C@H](C)[C@H](O)[C@@H](C)[C@@H](O)[C@@H](C)[C@H](OC(C)=O)[C@@H]1C
active: [14] 31.2 µM | [5] 13 µM | [10] 0.563 µM | [12] 0.359 µM | [13] 0.427 µM | CYP2C8 (gene 1558) 0.232 µM | CYP2E1 (gene 1571) 1.06 µM
not listed: CYP2C9 (gene 1559)
inactive: all other assays above
